Measured values taken from PubChem BioAssay AID1159580 (chemical genetic matrix, 2015).
In all, about 5,500 compounds went through this assay and about 2,000 (36%) were called active. Not shown: some 18% with an inconclusive outcome. No stated cut-off is given here; in the data, active means normalized growth mostly below about 0.91 (no sharp cut-off); inconclusive means no clear call, values can overlap the other calls; inactive means mostly above about 0.92. The list shows a part of the results.

Assay: chemical genetic growth profiling, strain panel (AID 1159580);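 further: tested at 20 µM; growth read once vehicle control cultures reached saturation at 30 °C; 1 = growth at the plate median or of vehicle wells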
Settings: growth OD

Measured: normalized growth

NCC(=O)c1ccccc1
inactive: S. cerevisiae deletion strains, locus YJR075W, strain HOC1, stronger effect = lower value 1.05 | S. cerevisiae deletion strains, locus YKL009W, strain mrt4, stronger effect = lower value 0.981 | S. cerevisiae deletion strains, locus YKL068W, stronger effect = lower value 1 | S. cerevisiae deletion strains, locus YKL085W, strain MDH1 (second series), stronger effect = lower value 0.988 | S. cerevisiae deletion strains, locus YKL085W, strain MDH1, stronger effect = lower value 0.988 | S. cerevisiae deletion strains, locus YKL160W, strain elf1, stronger effect = lower value 1 | S. cerevisiae deletion strains, locus YKL190W, strain CNB1, stronger effect = lower value 1.02 | S. cerevisiae deletion strains, locus YKR001C, strain vps1, stronger effect = lower value 0.988 | S. cerevisiae deletion strains, locus YKR026C, strain gcn3, stronger effect = lower value 1 | S. cerevisiae deletion strains, locus YKR091W, strain srl3, stronger effect = lower value 0.997 | S. cerevisiae deletion strains, locus YLL001W, strain dnm1, stronger effect = lower value 1 | S. cerevisiae deletion strains, locus YLL026W, stronger effect = lower value 1 | S. cerevisiae deletion strains, locus YLL041C, strain sdh2, stronger effect = lower value 1 | S. cerevisiae deletion strains, locus YLR027C, strain aat2, stronger effect = lower value 0.997 | S. cerevisiae deletion strains, locus YLR039C, strain RIC1, stronger effect = lower value 1.03 | S. cerevisiae deletion strains, locus YLR058C, strain SHM2, stronger effect = lower value 1.02 | S. cerevisiae deletion strains, locus YLR102C, strain apc9, stronger effect = lower value 0.988 | S. cerevisiae deletion strains, locus YLR113W, strain HOG1, stronger effect = lower value 1.07 | S. cerevisiae deletion strains, locus YLR221C, strain rsa3, stronger effect = lower value 1.02 | S. cerevisiae deletion strains, locus YLR258W, strain gsy2, stronger effect = lower value 0.977 | S. cerevisiae deletion strains, locus YLR262C, strain YPT6 (second series), stronger effect = lower value 1.03 | S. cerevisiae deletion strains, locus YLR262C, strain YPT6, stronger effect = lower value 1.02 | S. cerevisiae deletion strains, locus YLR268W, strain sec22, stronger effect = lower value 0.986 | S. cerevisiae deletion strains, locus YLR320W, strain mms22, stronger effect = lower value 0.991 | S. cerevisiae deletion strains, locus YLR330W, strain CHS5, stronger effect = lower value 1.02 | S. cerevisiae deletion strains, locus YLR342W, strain FKS1 (second series), stronger effect = lower value 0.988 | S. cerevisiae deletion strains, locus YLR342W, strain FKS1, stronger effect = lower value 0.992 | S. cerevisiae deletion strains, locus YLR357W, strain rsc2, stronger effect = lower value 0.966 | S. cerevisiae deletion strains, locus YLR370C, strain arc18, stronger effect = lower value 1.01 | S. cerevisiae deletion strains, locus YLR371W, strain rom2, stronger effect = lower value 0.993 | S. cerevisiae deletion strains, locus YLR384C, strain iki3, stronger effect = lower value 1.01 | S. cerevisiae deletion strains, locus YLR418C, strain cdc73, stronger effect = lower value 1 | S. cerevisiae deletion strains, locus YML016C, strain PPZ1, stronger effect = lower value 1.02 | S. cerevisiae deletion strains, locus YML032C, strain rad52, stronger effect = lower value 0.986 | S. cerevisiae deletion strains, locus YML120C, strain ndi1, stronger effect = lower value 0.989 | S. cerevisiae deletion strains, locus YML124C, strain tub3, stronger effect = lower value 0.993 | S. cerevisiae deletion strains, locus YMR058W, strain fet3, stronger effect = lower value 1.01 | S. cerevisiae deletion strains, locus YMR078C, strain ctf18, stronger effect = lower value 1 | S. cerevisiae deletion strains, locus YMR125W, strain sto1, stronger effect = lower value 1.01 | S. cerevisiae deletion strains, locus YMR129W, stronger effect = lower value 1 | S. cerevisiae deletion strains, locus YMR205C, strain PFK2, stronger effect = lower value 1.01 | S. cerevisiae deletion strains, locus YMR223W, strain ubp8, stronger effect = lower value 0.987 | S. cerevisiae deletion strains, locus YMR231W, strain pep5, stronger effect = lower value 0.992 | S. cerevisiae deletion strains, locus YMR263W, strain SAP30, stronger effect = lower value 1.04 | S. cerevisiae deletion strains, locus YMR307W, strain GAS1, stronger effect = lower value 1.02 | S. cerevisiae deletion strains, locus YNL067W, strain RPL9B, stronger effect = lower value 1.04 | S. cerevisiae deletion strains, locus YNL071W, strain lat1, stronger effect = lower value 0.998 | S. cerevisiae deletion strains, locus YNL128W, strain TEP1, stronger effect = lower value 1.05 | S. cerevisiae deletion strains, locus YNL153C, strain GIM3, stronger effect = lower value 1.02 | S. cerevisiae deletion strains, locus YNL183C, strain NPR1, stronger effect = lower value 0.995 | S. cerevisiae deletion strains, locus YNL209W, strain ssb2, stronger effect = lower value 1 | S. cerevisiae deletion strains, locus YNL233W, strain BNI4, stronger effect = lower value 1.02 | S. cerevisiae deletion strains, locus YNL248C, strain rpa49, stronger effect = lower value 0.99 | S. cerevisiae deletion strains, locus YNL250W, strain rad50, stronger effect = lower value 0.985 | S. cerevisiae deletion strains, locus YNL271C, strain bni1, stronger effect = lower value 0.986 | S. cerevisiae deletion strains, locus YNL298W, strain CLA4, stronger effect = lower value 0.994 | S. cerevisiae deletion strains, locus YNL307C, strain MCK1, stronger effect = lower value 0.987 | S. cerevisiae deletion strains, locus YNL322C, strain KRE1 (second series), stronger effect = lower value 0.989 | S. cerevisiae deletion strains, locus YNL322C, strain KRE1, stronger effect = lower value 1.03 | S. cerevisiae deletion strains, locus YNR049C, strain mso1, stronger effect = lower value 1.02 | S. cerevisiae deletion strains, locus YNR052C, strain pop2, stronger effect = lower value 0.995 | S. cerevisiae deletion strains, locus YOL006C, strain TOP1, stronger effect = lower value 1.09 | S. cerevisiae deletion strains, locus YOL012C, strain htz1 1.45 | S. cerevisiae deletion strains, locus YOL147C, strain pex11, stronger effect = lower value 0.993 | S. cerevisiae deletion strains, locus YOR001W, strain rrp6, stronger effect = lower value 1.01 | S. cerevisiae deletion strains, locus YOR061W, strain CKA2, stronger effect = lower value 1.01 | S. cerevisiae deletion strains, locus YOR069W, strain VPS5, stronger effect = lower value 1.01 | S. cerevisiae deletion strains, locus YOR070C, strain gyp1, stronger effect = lower value 1 | S. cerevisiae deletion strains, locus YOR080W, strain dia2, stronger effect = lower value 0.995 | S. cerevisiae deletion strains, locus YOR083W, strain WHI5, stronger effect = lower value 0.994 | S. cerevisiae deletion strains, locus YOR106W, strain vam3, stronger effect = lower value 1.02 | S. cerevisiae deletion strains, locus YOR136W, strain idh2, stronger effect = lower value 0.991 | S. cerevisiae deletion strains, locus YOR144C, strain elg1, stronger effect = lower value 0.999 | S. cerevisiae deletion strains, locus YOR184W, strain ser1, stronger effect = lower value 0.983 | S. cerevisiae deletion strains, locus YOR231W, strain MKK1, stronger effect = lower value 1.08 | S. cerevisiae deletion strains, locus YOR265W, strain rbl2, stronger effect = lower value 1.01 | S. cerevisiae deletion strains, locus YOR270C, strain vph1, stronger effect = lower value 1.06 | S. cerevisiae deletion strains, locus YOR290C, strain snf2, stronger effect = lower value 0.998 | S. cerevisiae deletion strains, locus YOR316C, strain cot1, stronger effect = lower value 0.992 | S. cerevisiae deletion strains, locus YPL051W, strain arl3, stronger effect = lower value 1.01 | S. cerevisiae deletion strains, locus YPL055C, strain LGE1, stronger effect = lower value 1.06 | S. cerevisiae deletion strains, locus YPL078C, strain atp4, stronger effect = lower value 1.02 | S. cerevisiae deletion strains, locus YPL106C, strain sse1, stronger effect = lower value 0.973 | S. cerevisiae deletion strains, locus YPL240C, strain hsp82, stronger effect = lower value 0.996 | S. cerevisiae deletion strains, locus YPL241C, strain CIN2, stronger effect = lower value 1.02 | S. cerevisiae deletion strains, locus YPL256C, strain CLN2, stronger effect = lower value 1.05 | S. cerevisiae deletion strains, locus YPR119W, strain clb2, stronger effect = lower value 0.996 | S. cerevisiae deletion strains, locus YPR141C, strain kar3, stronger effect = lower value 0.993 | S. cerevisiae deletion strains, locus YPR163C, strain tif3, stronger effect = lower value 0.99 | S. cerevisiae deletion strains, locus YPR167C, strain met16, stronger effect = lower value 0.991 | S. cerevisiae deletion strains, strain wtn01, stronger effect = lower value 0.987 | S. cerevisiae strains, strain wild type, stronger effect = lower value 1.01
